In PubChem BioAssay AID1159580 (chemical genetic matrix, 2015):
About 2,000 (36%) of roughly 5,500 compounds were called active. Not shown: some 18% with an inconclusive outcome. Cut-off read from the data, not from the text of the source: active = normalized growth mostly below about 0.91 (no sharp cut-off); inconclusive = no clear call, values can overlap the other calls; inactive = mostly above about 0.92. The list shows a part of the results.

Test: chemical genetic growth profiling, strain panel (AID 1159580);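 note: tested at 20 µM; growth read once vehicle control cultures reached saturation at 30 °C; 1 = growth at the plate median or of vehicle wells; lower values mean less growth of the strain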
Conditions: growth OD

Measured: normalized growth

COc1ccc(OC)c(C(O)CNC(=O)CN)c1 (stereo not given)
inactive: S. cerevisiae deletion strains, locus YKL009W, strain mrt4, stronger effect = lower value 0.969 | S. cerevisiae deletion strains, locus YKL068W, stronger effect = lower value 0.985 | S. cerevisiae deletion strains, locus YKL085W, strain MDH1 (second series), stronger effect = lower value 0.984 | S. cerevisiae deletion strains, locus YKL085W, strain MDH1, stronger effect = lower value 0.984 | S. cerevisiae deletion strains, locus YKL160W, strain elf1, stronger effect = lower value 1 | S. cerevisiae deletion strains, locus YKL190W, strain CNB1, stronger effect = lower value 0.984 | S. cerevisiae deletion strains, locus YKR001C, strain vps1, stronger effect = lower value 0.96 | S. cerevisiae deletion strains, locus YKR026C, strain gcn3, stronger effect = lower value 1.01 | S. cerevisiae deletion strains, locus YKR091W, strain srl3, stronger effect = lower value 0.996 | S. cerevisiae deletion strains, locus YLL001W, strain dnm1, stronger effect = lower value 1.01 | S. cerevisiae deletion strains, locus YLL026W, stronger effect = lower value 0.999 | S. cerevisiae deletion strains, locus YLL041C, strain sdh2, stronger effect = lower value 0.995 | S. cerevisiae deletion strains, locus YLR027C, strain aat2, stronger effect = lower value 1 | S. cerevisiae deletion strains, locus YLR039C, strain RIC1, stronger effect = lower value 0.966 | S. cerevisiae deletion strains, locus YLR058C, strain SHM2, stronger effect = lower value 0.976 | S. cerevisiae deletion strains, locus YLR102C, strain apc9, stronger effect = lower value 0.982 | S. cerevisiae deletion strains, locus YLR113W, strain HOG1, stronger effect = lower value 1.05 | S. cerevisiae deletion strains, locus YLR221C, strain rsa3, stronger effect = lower value 1 | S. cerevisiae deletion strains, locus YLR258W, strain gsy2, stronger effect = lower value 1 | S. cerevisiae deletion strains, locus YLR262C, strain YPT6 (second series), stronger effect = lower value 1.01 | S. cerevisiae deletion strains, locus YLR262C, strain YPT6, stronger effect = lower value 0.956 | S. cerevisiae deletion strains, locus YLR268W, strain sec22, stronger effect = lower value 0.996 | S. cerevisiae deletion strains, locus YLR320W, strain mms22, stronger effect = lower value 1.03 | S. cerevisiae deletion strains, locus YLR330W, strain CHS5, stronger effect = lower value 1 | S. cerevisiae deletion strains, locus YLR342W, strain FKS1 (second series), stronger effect = lower value 1.04 | S. cerevisiae deletion strains, locus YLR342W, strain FKS1, stronger effect = lower value 1.01 | S. cerevisiae deletion strains, locus YLR357W, strain rsc2, stronger effect = lower value 1.02 | S. cerevisiae deletion strains, locus YLR370C, strain arc18, stronger effect = lower value 1 | S. cerevisiae deletion strains, locus YLR371W, strain rom2, stronger effect = lower value 0.974 | S. cerevisiae deletion strains, locus YLR384C, strain iki3, stronger effect = lower value 1.02 | S. cerevisiae deletion strains, locus YLR418C, strain cdc73, stronger effect = lower value 0.973 | S. cerevisiae deletion strains, locus YML016C, strain PPZ1, stronger effect = lower value 0.99 | S. cerevisiae deletion strains, locus YML032C, strain rad52, stronger effect = lower value 0.959 | S. cerevisiae deletion strains, locus YML120C, strain ndi1, stronger effect = lower value 0.993 | S. cerevisiae deletion strains, locus YML124C, strain tub3, stronger effect = lower value 0.981 | S. cerevisiae deletion strains, locus YMR058W, strain fet3, stronger effect = lower value 1 | S. cerevisiae deletion strains, locus YMR078C, strain ctf18, stronger effect = lower value 0.976 | S. cerevisiae deletion strains, locus YMR125W, strain sto1, stronger effect = lower value 1 | S. cerevisiae deletion strains, locus YMR129W, stronger effect = lower value 1 | S. cerevisiae deletion strains, locus YMR205C, strain PFK2, stronger effect = lower value 1.02 | S. cerevisiae deletion strains, locus YMR223W, strain ubp8, stronger effect = lower value 0.993 | S. cerevisiae deletion strains, locus YMR231W, strain pep5, stronger effect = lower value 1.02 | S. cerevisiae deletion strains, locus YMR263W, strain SAP30, stronger effect = lower value 0.988 | S. cerevisiae deletion strains, locus YMR307W, strain GAS1, stronger effect = lower value 1.05 | S. cerevisiae deletion strains, locus YNL067W, strain RPL9B, stronger effect = lower value 0.971 | S. cerevisiae deletion strains, locus YNL071W, strain lat1, stronger effect = lower value 0.99 | S. cerevisiae deletion strains, locus YNL128W, strain TEP1, stronger effect = lower value 0.983 | S. cerevisiae deletion strains, locus YNL153C, strain GIM3, stronger effect = lower value 0.961 | S. cerevisiae deletion strains, locus YNL183C, strain NPR1, stronger effect = lower value 1 | S. cerevisiae deletion strains, locus YNL209W, strain ssb2, stronger effect = lower value 0.998 | S. cerevisiae deletion strains, locus YNL233W, strain BNI4, stronger effect = lower value 1.01 | S. cerevisiae deletion strains, locus YNL248C, strain rpa49, stronger effect = lower value 0.998 | S. cerevisiae deletion strains, locus YNL250W, strain rad50, stronger effect = lower value 0.968 | S. cerevisiae deletion strains, locus YNL271C, strain bni1, stronger effect = lower value 0.982 | S. cerevisiae deletion strains, locus YNL298W, strain CLA4, stronger effect = lower value 0.986 | S. cerevisiae deletion strains, locus YNL307C, strain MCK1, stronger effect = lower value 0.96 | S. cerevisiae deletion strains, locus YNL322C, strain KRE1 (second series), stronger effect = lower value 0.997 | S. cerevisiae deletion strains, locus YNL322C, strain KRE1, stronger effect = lower value 0.989 | S. cerevisiae deletion strains, locus YNR049C, strain mso1, stronger effect = lower value 1 | S. cerevisiae deletion strains, locus YNR052C, strain pop2, stronger effect = lower value 0.973 | S. cerevisiae deletion strains, locus YOL006C, strain TOP1, stronger effect = lower value 0.933 | S. cerevisiae deletion strains, locus YOL012C, strain htz1 0.916 | S. cerevisiae deletion strains, locus YOL147C, strain pex11, stronger effect = lower value 0.982 | S. cerevisiae deletion strains, locus YOR001W, strain rrp6, stronger effect = lower value 0.996 | S. cerevisiae deletion strains, locus YOR061W, strain CKA2, stronger effect = lower value 0.967 | S. cerevisiae deletion strains, locus YOR069W, strain VPS5, stronger effect = lower value 0.995 | S. cerevisiae deletion strains, locus YOR070C, strain gyp1, stronger effect = lower value 0.997 | S. cerevisiae deletion strains, locus YOR080W, strain dia2, stronger effect = lower value 1.01 | S. cerevisiae deletion strains, locus YOR083W, strain WHI5, stronger effect = lower value 1.01 | S. cerevisiae deletion strains, locus YOR106W, strain vam3, stronger effect = lower value 1.02 | S. cerevisiae deletion strains, locus YOR136W, strain idh2, stronger effect = lower value 0.977 | S. cerevisiae deletion strains, locus YOR144C, strain elg1, stronger effect = lower value 0.99 | S. cerevisiae deletion strains, locus YOR184W, strain ser1, stronger effect = lower value 0.97 | S. cerevisiae deletion strains, locus YOR231W, strain MKK1, stronger effect = lower value 1.05 | S. cerevisiae deletion strains, locus YOR265W, strain rbl2, stronger effect = lower value 0.998 | S. cerevisiae deletion strains, locus YOR270C, strain vph1, stronger effect = lower value 1.03 | S. cerevisiae deletion strains, locus YOR290C, strain snf2, stronger effect = lower value 0.997 | S. cerevisiae deletion strains, locus YOR316C, strain cot1, stronger effect = lower value 0.96 | S. cerevisiae deletion strains, locus YPL051W, strain arl3, stronger effect = lower value 1 | S. cerevisiae deletion strains, locus YPL055C, strain LGE1, stronger effect = lower value 0.94 | S. cerevisiae deletion strains, locus YPL078C, strain atp4, stronger effect = lower value 1.01 | S. cerevisiae deletion strains, locus YPL106C, strain sse1, stronger effect = lower value 1.01 | S. cerevisiae deletion strains, locus YPL240C, strain hsp82, stronger effect = lower value 0.997 | S. cerevisiae deletion strains, locus YPL256C, strain CLN2, stronger effect = lower value 1.01 | S. cerevisiae deletion strains, locus YPR119W, strain clb2, stronger effect = lower value 0.985 | S. cerevisiae deletion strains, locus YPR141C, strain kar3, stronger effect = lower value 0.966 | S. cerevisiae deletion strains, locus YPR163C, strain tif3, stronger effect = lower value 0.983 | S. cerevisiae deletion strains, locus YPR167C, strain met16, stronger effect = lower value 0.98 | S. cerevisiae deletion strains, strain wtn01, stronger effect = lower value 1.01 | S. cerevisiae strains, strain wild type, stronger effect = lower value 0.977
